An excerpt weighted towards active compounds, which were near 1.5% of everything screened.
cytoskel mod – modifiers of F-actin cytoskeleton organization, primary screen, imaging, HUVEC, phalloidin staining, high-content imaging | inhibition, % at 2 µM | HUVEC TNFa F-actin phalloidin imaging | AID 836, 2007 | 91,000 tested, 0.18% active;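 active = inhibition above the batch mean plus 3 SD and confirmed as a hit by visual image inspection, cut at about 30% in these data, passing the limit was not always enough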
Measles CPE – compounds protecting cells from measles virus cytopathic effect, primary screen, measles RdRp inhibitor project, single point, MLSMR library, absorbance. AID 841, 2007. protection (pct of control), % at 4 µM. 140,000 tested, 1.5% active. Measles virus-infected cells, CPE protection; in the data active = protection mostly above about 24%, no sharp cut-off; inactive = mostly below about 26%
Numbers stand for hits; - = inactive; . = not tested or not shown.

SMILES | cytoskel mod | Measles CPE
COc1ccc(C(=O)Oc2c(C)occc2=O)cc1OC | - | 48.4
COC(=O)c1cc(NC(=O)CC2SC(=Nc3ccccc3)N(CCc3c[nH]c4ccccc34)C2=O)cc(C(=O)OC)c1 (stereo unspecified) | - | -
Cc1cc(Nc2ccc(F)c(Cl)c2)n2ncnc2n1 | . | -
CC(CC(=O)Nc1ccc(C(N)=O)cc1)c1ccccc1 (stereo unspecified) | . | 29
CCOc1ccccc1NC(=O)COC(=O)Cc1ccc(-c2ccccc2)cc1 | . | -
O=C(NC(=S)NCc1ccccc1)c1ccc2c(c1)OCO2 | . | 31
COC(=O)CSc1ccc(S(=O)(=O)N2CCOCC2)cc1[N+](=O)[O-] | . | -
CCC(C)C(=O)Nc1ccc(OC)cc1[N+](=O)[O-] (stereo unspecified) | . | -
COc1cc(OC)nc(Oc2ccccc2C(=O)Oc2cccc(C)c2)n1 | - | -
COc1nc(Nc2ccc(O)cc2)nc(OC(C(F)(F)F)C(F)(F)F)n1 | . | -
O=C(CCC(=O)c1cccs1)NCc1ccc(Cl)cc1 | - | -
O=C(CCN1CCOCC1)Nc1c(-c2ccccc2)c2cc(Br)ccc2[nH]c1=O | - | -
COc1cccc(OC)c1C(=O)OCC(=O)Nc1ccc(OC(F)(F)F)cc1 | - | -
COC(=O)c1ccc(NC(=O)C(=O)NCC2CCCO2)cc1 (stereo unspecified) | . | -
Cc1[nH]c2ccccc2c1/C=C/c1nc2ccccc2c(=O)n1-c1cccc([N+](=O)[O-])c1 | . | -
COc1cccc(NC(=O)Cc2cccs2)c1 | - | -
O=S(=O)(c1ccccc1)N(CC(O)Cn1c2ccccc2c2ccccc21)c1ccccc1 (stereo unspecified) | - | -
Cc1ccc(/C=C2/Sc3ccccc3N(CC(=O)NCCCOC(C)C)C2=O)cc1 | . | -
COC(=O)c1sccc1NC(=O)c1ccc(OC)cc1 | - | -
Cc1cc(C)c(C(CC(=O)c2cccs2)C(C#N)C#N)c(C)c1 (stereo unspecified) | . | -
Cc1ccc(C(=O)OCC(=O)c2c[nH]c3ccccc23)cc1S(=O)(=O)N1CCCCC1 | . | -
CSCC[C@H](NC(=O)C1CCN(S(=O)(=O)c2ccc(C)cc2)CC1)C(=O)NC1CCS(=O)(=O)C1 (stereo partly specified) | . | -
O=C(NCCCN1CCCC1=O)c1ccc2c(c1)ncn2C1CCCCC1 | . | 41
Cc1c(/C=C/C(=O)c2ccccc2)cnn1C | - | -
CCn1c(SCc2ccc(F)cc2)nnc1-c1nn(-c2ccccc2)ccc1=O | - | 55
SMILES | cytoskel mod | Measles CPE
Cc1cc(NCCC(C)C)n2nc(C)c(-c3ccccc3)c2n1 | - | -
O=C(NO)c1ccccc1O | . | -
N#C/C(=N\Nc1cccc2ccccc12)c1nnc2n1CCCCC2 | . | -
CCn1nc(CC(=O)Nc2nnc(CC(=O)N3CCCC3)s2)c2ccccc2c1=O | - | -
Cc1cc(Nc2cccc(Cl)c2)n2ncnc2n1 | . | 29
O=S(=O)(NCc1cc(-c2ccccc2Cl)no1)c1ccc(Cl)cc1 | - | -
CCOc1cc(/C=C2\CCCC(C(=O)C(F)(F)F)=C2O)ccc1O | . | -
COc1ccc(NC(=O)CCN2CCCC(C)C2)cc1 (stereo unspecified) | - | 41.4
Cc1ccc(N2C(=O)[C@@H]3C(C(=O)C(c4ccccc4)c4ccccc4)=NN[C@@H]3C2=O)cc1 | . | -
O=S(Cc1cc(Oc2ccccc2)nc(-c2ccccc2)n1)c1ccccc1 (stereo unspecified) | - | -
O=C(CCc1nc2ccccc2[nH]c1=O)OCC(=O)c1ccc(Cl)cc1 | - | 36.2
O=C(CCCn1c(=S)[nH]c2ccccc2c1=O)N1CCN(c2cccc(Cl)c2)CC1 | - | 59
CC(=O)/C(C#N)=C1\NC(=O)C(Cc2ccccc2Cl)S1 (stereo unspecified) | . | 38
Cc1ccc(S(=O)(=O)N2CCC(=O)N(CCOC(=O)Nc3ccc(C)c(C)c3)CC2)cc1 | . | -
O=C1c2ccccc2C(=O)N1CCCCN(C(=O)c1cc([N+](=O)[O-])ccc1Cl)c1ccc(Cl)cc1 | . | -
COc1ccccc1OC1=NS(=O)(=O)c2ccccc21 | - | -
COc1ccc(OC)c(NS(=O)(=O)c2ccc(Cl)nc2)c1 | . | 32
CCOc1ccc2ncc(S(=O)(=O)c3ccccc3)c(N3CCN(c4ccc(OC)cc4)CC3)c2c1 | . | -
O=C(COc1ccccc1)NCC(=O)Nc1cccc2ccccc12 | . | -
O=C(/C(=N/N=C/c1ccc(O)c(O)c1)c1ccccc1)c1ccccc1 | . | -
CCOC(=O)CN(Cc1sccc1C)C(=O)Nc1ccc(OC)cc1OC | . | -
Cc1ccc(Cl)cc1-c1ccc(C=Nc2ccc(N3CCOCC3)cc2)o1 | . | 60
COc1ccc2[nH]c(=O)c(CN(C)C(=O)c3ccncc3)cc2c1 | - | -
N#Cc1c(-n2ccnc2)cccc1-n1ccnc1 | - | -
Cc1ccc(-n2c(C)cc(/C=N/NC(=O)c3ccc(CN4CCOCC4)cc3)c2C)cc1 | - | 71
SMILES | cytoskel mod | Measles CPE
CC(=O)N(CN1C(=O)c2ccccc2C1=O)c1ccc2c(c1)oc1ccccc12 | . | -
CCc1cccc(CC)c1NC(=O)Cn1c(-c2ccccc2Cl)nc2ccccc21 | . | -
CCOc1ccc(/C(O)=C2/C(=O)C(=O)N(c3ncccn3)C2c2ccccc2)cc1 (stereo unspecified) | . | -
CCC(=O)Nc1sc2c(c1C#N)CC(C)(C)NC2(C)C | - | -
CC(Oc1ccc(Br)cc1)C(=O)Nn1c(=S)[nH]c2ncccc2c1=O (stereo unspecified) | . | -
O=C1NC(c2ccccc2)C(C(=O)c2cccs2)C(O)(C(F)(F)F)N1 (stereo unspecified) | - | -
Cc1cc(-c2cccs2)n[nH]1 | . | 37
CCOc1cc(C(=O)OCC(=O)Nc2c(C)cccc2C)ccc1OCC(=O)N1CCOCC1 | . | 33
Cc1ccc(S(=O)(=O)Nc2cccc(NC(=O)CN3CCCCC3)c2)cc1 | - | 63.2
Nc1cccc(Nc2nc(OC(C(F)(F)F)C(F)(F)F)nc(OC(C(F)(F)F)C(F)(F)F)n2)c1 | - | 41.9
Cn1ncc(Cl)c1C(=O)Nc1ccc(Cl)cn1 | - | 28
Cc1cc(C(=O)CSc2nc3ccccc3[nH]2)c(C)n1CC1CCCO1 (stereo unspecified) | - | 39.0
OCCNCc1cc(Br)ccc1OCc1ccccc1 | . | 32
O=C(COc1ccccc1)N(CCc1ccccc1)c1nc(-c2ccc(F)cc2)cs1 | - | .
COc1ccc(/C=C/c2nnc(NC(=O)COc3ccc(C)cc3)s2)cc1 | . | -
CC(Sc1nnc(C(F)(F)F)n1C)C(=O)NC(N)=O (stereo unspecified) | - | 60.4
O=c1[nH]c(SCc2nc3ccccc3c(=O)n2-c2ccccc2)nc2ccccc12 | . | -
CCC(C)C(NC(=O)C1CCC(C)CC1)C(=O)NC(CCSC)C(=O)OC (stereo unspecified) | . | 23
CCOC(=O)c1c(/N=C/c2cc([N+](=O)[O-])ccc2O)sc(C)c1C | . | -
O=C1CN(c2nc(-c3ccccc3)c3cc(Cl)ccc3n2)c2ccccc2N1 | . | 39.7
COC(=O)c1c(NC(=O)CN2CCN(c3ccccc3OC)CC2)c2c(C)cccc2n1C | - | -
CCOc1cc(OCC)nc(S(C)(=O)=O)n1 | . | -
O=C(Nn1c(C2CCCCC2)nc2ccccc2c1=O)c1ccc([N+](=O)[O-])cc1Cl | . | -
Cc1nc2ccccc2nc(C)c1=NO | - | -
CC1=C/C(=N\NC(=O)c2ccccc2)CC1 | . | -
CC(=O)Nc1ccc(Nc2cc(C)nc3c(-c4ccccc4)c(C)nn23)cc1 | . | 93
CN(C(=O)c1c(Cl)nc2sccn12)C1CCCCC1 | - | 23.3
CC(=O)c1ccc(N2CCN(C(=O)CCS(=O)(=O)c3ccc(C)cc3)CC2)cc1 | . | 47
CCCOc1ccc(CC(CC(=O)O)(C(=O)O)C(=O)O)cc1 | . | 46.2

Screening results deposited in PubChem by several laboratories.
